From the supplement of paper PMC9262897, “Low-cost anti-mycobacterial drug discovery using engineered E. coli” (Nature Communications, 2022)
Counter-ions that a name gives are not always drawn. ± gives the standard deviation of the averaged measurements.

Each molecule was assayed on E. coli TESEC Alr+ wild-type control (assay: growth (OD600 after 10 h); higher = more growth (less inhibition)). Details: compound 0.1 mM; raw OD600 reference: median of DMSO wells 0.241, cell-free background 0.041.
Method: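 TESEC Mtb Alr E. coli, or the Alr+ wild-type control, in 384-well plates with Prestwick library compounds at 0.1 mM and 1% DMSO, across arabinose induction levels of 1E3 to 1E7 nM. Growth is read as OD600 after 10 h at 37 °C in triplicate biological replicates.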

Row | Compound | growth
1 | C=CCOc1ccccc1OCC(O)CNC(C)C (configuration not stated) [Oxprenolol hydrochloride] | 0.2186 ± 0.001
2 | CCOc1ccc2c(c1)C(C)=CC(C)(C)N2 [Ethoxyquin] | 0.183 ± 0.0075
3 | CC1Cc2ccccc2N1NC(=O)c1ccc(Cl)c(S(N)(=O)=O)c1 (configuration not stated) [Indapamide] | 0.225 ± 0.0038
4 | CCC(=O)OCC(=O)[C@@]1(OC(=O)CC)[C@H](C)C[C@H]2[C@H]3[C@H]([C@@H](O)C[C@@]21C)[C@@]1(C)C=CC(=O)C=C1C[C@H]3Cl [Alclometasone dipropionate] | 0.21 ± 0.0058
5 | Cc1scc2c1N(C(=O)CN1CCN(C)CC1)c1ccccc1NC2=O [Telenzepine dihydrochloride] | 0.242 ± 0.0054
6 | O=C1CC[C@@H](C(=O)N2CSC[C@H]2C(=O)O)N1 [Pidotimod] | 0.231 ± 0.0032
7 | CCC1NC(=O)c2cc(S(N)(=O)=O)c(Cl)cc2N1 (configuration not stated) [Quinethazone] | 0.248 ± 0.0085
8 | CN1CCCN(C(c2ccccc2)c2ccc(Cl)cc2)CC1 (configuration not stated) [Homochlorcyclizine dihydrochloride] | 0.189 ± 0.0068
9 | C1N2CN3CN1CN(C2)C3 [Methenamine] | 0.245 ± 0.011
10 | CC(C)(O/N=C(\C(=O)N[C@@H]1C(=O)N2C(C(=O)[O-])=C(C[n+]3ccccc3)CS[C@H]12)c1csc(N)n1)C(=O)O [Ceftazidime pentahydrate] | 0.0434 ± 0.00087
11 | CC(C(O)c1ccc(O)cc1)N1CCC(Cc2ccccc2)CC1 (configuration not stated) [Ifenprodil tartrate] | 0.195 ± 0.018
12 | CCN(CC)CCNC(=O)c1ccc(N)cc1 [Procainamide hydrochloride] | 0.239 ± 0.0037
13 | CC[C@H]1OC(=O)[C@H](C)[C@@H](O[C@H]2C[C@@](C)(OC)[C@@H](O)[C@H](C)O2)[C@H](C)[C@@H](O[C@@H]2O[C@H](C)C[C@H](N(C)C)[C@H]2O)[C@](C)(O)C[C@@H](C)CN(C)[C@H](C)[C@@H](O)[C@]1(C)O [Azithromycin] | 0.04107 ± 0.00015
14 | OC(CCN1CCCCC1)(c1ccccc1)C1CCCCC1 (configuration not stated) [Trihexyphenidyl-D,L Hydrochloride] | 0.222 ± 0.012
15 | CN1C(C(=O)Nc2ccccn2)=C(O)c2ccccc2S1(=O)=O [Piroxicam] | 0.195 ± 0.0024
16 | c1ccc(CN(CC2=NCCN2)c2ccccc2)cc1 [Antazoline hydrochloride] | 0.2355 ± 0.0022
17 | CCCc1nc2c(C)cc(-c3nc4ccccc4n3C)cc2n1Cc1ccc(-c2ccccc2C(=O)O)cc1 [Telmisartan] | 0.208 ± 0.0078
18 | Nc1nc(F)nc2c1ncn2[C@@H]1O[C@H](CO)[C@@H](O)[C@@H]1O [Fludarabine] | 0.207 ± 0.0038
19 | CN1CCOC(c2ccccc2)c2ccccc2C1 (configuration not stated) [Nefopam hydrochloride] | 0.218 ± 0.0081
20 | NCCCC(O)(P(=O)(O)O)P(=O)(O)O [Alendronate sodium] | 0.259 ± 0.0047
21 | Clc1ccccc1C(c1ccccc1)(c1ccccc1)n1ccnc1 [Clotrimazole] | 0.03967 ± 0.00012
22 | O=C1c2cccc(O)c2C(=O)c2c(O)cccc21 [1,8-Dihydroxyanthraquinone] | 0.132 ± 0.0039
23 | CC(N/C(=N\C#N)Nc1ccncc1)C(C)(C)C (configuration not stated) [Pinacidil] | 0.223 ± 0.015
24 | COc1ccc2c(c1)c(CC(=O)OCC(=O)O)c(C)n2C(=O)c1ccc(Cl)cc1 [Acemetacin] | 0.154 ± 0.0063
25 | O=C(O)c1ccccc1C(=O)Nc1ccc(S(=O)(=O)Nc2nccs2)cc1 [Phthalylsulfathiazole] | 0.245 ± 0.0086
26 | c1ccc2c(c1)CCCC2C1=NCCN1 (configuration not stated) [Tetrahydrozoline hydrochloride] | 0.237 ± 0.0097
27 | Cc1nnc(NS(=O)(=O)c2ccc(N)cc2)s1 [Sulfamethizole] | 0.254 ± 0.0053
